Assay [1] deals with Zika virus NS2B-NS3 protease (linked construct). In words: Primary screen NINDS Rhodamine qHTS for Zika virus inhibitors (AID 1347160). Note: % is set by controls: 0 for no effect and ±100 for the full control effect; nearly all actives have a fitted effect of over 55% in size. The procedure, abridged:
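Percent inhibition, normalized to uninhibited and enzyme-free controls, is fitted to a 4-parameter Hill equation. Fluorescence change comes from a 15-min cleavage of 1.5 microM bis-peptide Rhodamine110 substrate by 25 nM linked NS2B-NS3 at room temperature.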
On the technique in general: In qHTS, concentration-response curves come from the screen itself.

Assay [2] concerns the target Calcium and integrin-binding protein 1 (Homo sapiens) (UniProt Q99828). In words: Primary qHTS for Identification of Calcium Integrin Binding Protein 1 (CIB1) Competitor (AID 1508620).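 Note: GST tagged CIB1 binding a fluorescein labelled alphaIIb integrin peptide tracer; top concentration of the series differs between compounds; % is set by controls: 0 for no effect and ±100 for the full control effect.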 The procedure, abridged: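 CIB1-GST (1 uM final) and compound incubated 15 min at room temperature before adding FITC-alphaIIb peptide tracer (100 nM final). Competition for binding read by fluorescence polarization (ex 480, em 540) after another 15 min at room temperature.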

Assay [3] is described as follows: Primary qHTS for inhibitors of nuclear receptor binding SET domain protein 2 (NSD2) in an isogenic RCH-ACV NSD2 p.E1099K mutant (9B) (AID 1645876). Note: nearly all actives have a fitted effect of over 70% in size. Note: potency is the fitted concentration of half-maximal effect.
Assay [4] deals with Glutathione peroxidase 1 (Homo sapiens) (UniProt P07203). Put plainly: Primary qHTS Assay for Inhibitors of Recombinant Selenoprotein Glutathione Peroxidase 1 (GPX1) (AID 1845191). Note: nearly all actives have a fitted effect of over 65% in size. The method in brief: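 10 nM GPX1 + cpd, 30 min RT; start w/ 1 mM GSH, 0.5 mM cumene hydroperoxide, 0.5 mM NADPH, 100 nM GR, 0.01% BSA; buffer 50 mM Tris-HCl pH 7.5, 2 mM EDTA, 150 mM NaCl; Fl 340/450, 0 & 15 min.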

In assay [5] the target is Phospholipid hydroperoxide glutathione peroxidase GPX4 (Homo sapiens) (UniProt P36969). Put plainly: Primary qHTS Assay for Inhibitors of Recombinant Selenoprotein Glutathione Peroxidase 4 (GPX4) (AID 1845192). Note: nearly all actives have a fitted effect of over 65% in size. The method in brief:
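NADPH consumption, followed by fluorescence at 340/450 nm between 0 and 15 min, reports GPX4 activity via coupled glutathione reductase (100 nM). Enzyme 200 nM was pre-exposed to compound 30 min; 0.5 mM cumene hydroperoxide and 1 mM GSH served as substrates.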

Assay [6] addresses Luciferin 4-monooxygenase (Photinus pyralis) (UniProt P08659). Put plainly: Primary firefly luciferase (FLuc) qHTS assay for identification of artifact compounds. (AID 1845220). Note: nearly all actives have a fitted effect of over 60% in size. As to conditions: outcome: dose series up to 54.1 µM unless noted. The method in brief: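 Compounds sat 15 min at room temperature with 10 uM luciferin and 10 uM ATP (pH 7.6 Tris acetate). Firefly luciferase (10 nM final) was then added, and luminescence was read 5 min later. Data normalized to no-enzyme and DMSO controls were Hill-fitted.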

Assay [7] has as its system Nanoluciferase (engineered Oplophorus gracilirostris luciferase). In words: Primary Nanoluciferase (NLuc) qHTS assay for identification of artifact compounds. (AID 1845222). Note: potency is the fitted concentration of half-maximal effect. The method in brief: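 Luminescence from secreted NLuc (filtered, 1:55-diluted S16 cell medium) read 5 min after Nano-Glo substrate; compounds preincubated 15 min, RT. Hill fits of inhibition normalized to DMSO and no-enzyme.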

The subject of the next assay is CRL-7250. In words: Cytotoxic Profiling of Annotated Libraries Using Quantitative High-Throughput Screening (AID 1296008). For max response: % is set by controls: 0 for no effect and ±100 for the full control effect. Note: nearly all actives have a fitted effect of over 60% in size. Note: potency is the fitted concentration of half-maximal effect. As to conditions: Five cell lines viability, CellTiter-Glo ATP luminescence, 48-72 h; max response: hits give low values. The method in brief:
(§1)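 Cytotoxicity was measured as CellTiter-Glo ATP luminescence, read after 10 min at room temperature. Compound treatment of the cells lasted 48 or 72 hr at 37 degrees Celsius in a qHTS format.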
In general terms: Cellular ATP, detected with luciferase, serves as a proxy for viable cell number.

In a further assay the test system is HEK293. Described as above. As to conditions: Five cell lines viability, CellTiter-Glo ATP luminescence, 48-72 h; max response: hits give low values. The method in brief: as §1
In the next assay the test system is HaCat. The description is as above. As to conditions: Five cell lines viability, CellTiter-Glo ATP luminescence, 48-72 h; max response: hits give low values. The procedure, abridged: as §1
A further assay concerns CASKI. In words: Primary qHTS to identify gynecologic anti-cancer compounds using libraries of approved drugs and bioactive compounds (AID 1345084). Note: nearly all actives have a fitted effect of over 55% in size. Note: potency is the fitted concentration of half-maximal effect. As to conditions: Gynecologic cancer cell panel viability, ATPlite luminescence, 48 h; series mostly up to 57.5 µM. The method in brief: (§2)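 Cell viability after 48 h drug treatment, ATPlite luminescence readout; five doses.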

The subject of another assay is NIH3T3. Put plainly: Cytotoxic Profiling of Annotated Libraries Using Quantitative High-Throughput Screening (AID 1296008). For max response: % is set by controls: 0 for no effect and ±100 for the full control effect. Note: nearly all actives have a fitted effect of over 60% in size. Note: potency is the fitted concentration of half-maximal effect. The note with it: Five cell lines viability, CellTiter-Glo ATP luminescence, 48-72 h; max response: hits give low values. The method in brief: as §1
A further assay has as its system C33A. In words: Primary qHTS to identify gynecologic anti-cancer compounds using libraries of approved drugs and bioactive compounds (AID 1345084). Note: nearly all actives have a fitted effect of over 55% in size. Note: potency is the fitted concentration of half-maximal effect. The note with it: Gynecologic cancer cell panel viability, ATPlite luminescence, 48 h; series mostly up to 57.5 µM. The method in brief:
as §2

For the next assay, the system named is Es-2. The description is as above. The note with it: Gynecologic cancer cell panel viability, ATPlite luminescence, 48 h; series mostly up to 57.5 µM. The method in brief: as §2
In the next assay the test system is Hek293T. The description is as above. As to conditions: Gynecologic cancer cell panel viability, ATPlite luminescence, 48 h, control line for the selectivity index; series mostly up to 57.5 µM. The method in brief:
as §2

The test system of a further assay is JEG-3. The description is as above. As to conditions: Gynecologic cancer cell panel viability, ATPlite luminescence, 48 h; series mostly up to 57.5 µM. The method in brief:
as §2

The test system of another assay is OV90. The assay is described as above. As to conditions: Gynecologic cancer cell panel viability, ATPlite luminescence, 48 h; series mostly up to 57.5 µM. The procedure, abridged: as §2
For the next assay, the system named is PA-1. The description is as above. The note with it: Gynecologic cancer cell panel viability, ATPlite luminescence, 48 h; series mostly up to 57.5 µM. The method in brief:
as §2

In the next assay the test system is Tov-21-G. Described as above. The note with it: Gynecologic cancer cell panel viability, ATPlite luminescence, 48 h; series mostly up to 57.5 µM. The procedure, abridged:
as §2

The next assay has as its system Tov112D. The assay is described as above. The note with it: Gynecologic cancer cell panel viability, ATPlite luminescence, 48 h; series mostly up to 57.5 µM. The method in brief:
as §2

“And” between values parts separate entries of the source, which are not always exact repeats. Identical values can stand only once. Values without a mark were called inactive. Records with an inconclusive call do not appear. The source made the active and inactive calls. Calls come from the whole dose curve; as a rule, active = well fitted curve in the direction sought with a large enough effect; inconclusive = small, poorly fitted or top-dose-only effect, or another doubt; inactive = no such curve, though single readings can be large; an effect the other way counts as inactive or inconclusive.

Chain of Phospholipid hydroperoxide glutathione peroxidase GPX4 (Homo sapiens) (P36969 whole entry, looked up): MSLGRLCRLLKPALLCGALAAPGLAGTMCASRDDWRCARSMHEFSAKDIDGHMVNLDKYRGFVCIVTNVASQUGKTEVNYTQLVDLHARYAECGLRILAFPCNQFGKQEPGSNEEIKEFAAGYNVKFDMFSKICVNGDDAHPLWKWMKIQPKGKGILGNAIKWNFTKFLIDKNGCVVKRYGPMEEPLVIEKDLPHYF
Chain of Glutathione peroxidase 1 (Homo sapiens) (P07203 whole entry, looked up): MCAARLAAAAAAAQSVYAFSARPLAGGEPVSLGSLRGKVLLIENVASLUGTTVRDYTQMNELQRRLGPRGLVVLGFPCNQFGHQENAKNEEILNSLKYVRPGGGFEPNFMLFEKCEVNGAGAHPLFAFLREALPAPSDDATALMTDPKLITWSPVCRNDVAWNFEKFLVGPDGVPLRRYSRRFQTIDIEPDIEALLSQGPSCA
Chain of Calcium and integrin-binding protein 1 (Homo sapiens) (Q99828 whole entry, looked up): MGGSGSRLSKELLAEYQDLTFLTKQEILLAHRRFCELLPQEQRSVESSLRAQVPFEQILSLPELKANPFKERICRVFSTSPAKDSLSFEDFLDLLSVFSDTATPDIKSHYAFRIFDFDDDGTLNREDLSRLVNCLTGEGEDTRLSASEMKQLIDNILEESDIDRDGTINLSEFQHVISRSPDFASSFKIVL

Regarding `COc1cc2c(c(OC)c1OC)-c1ccc(SC)c(=O)cc1[C@@H](NC(C)=O)CC2`, the Potency entry (in assay [1]; in assay [2]; in assay [4]; in assay [5]; with CASKI) was “inactive” in each case. Besides, the Potency in assay [3] is 0.0046 µM (active); in [7], 19000 nM (active); in the assay with CRL-7250, 9.2 nM (active); with HEK293, 8.2 nM (active). Further, the call in [6] was inactive. The max response in the assay with HaCat was 4.59%.
`C[C@H]1CCC/C=C/C2C[C@H](O)C[C@H]2[C@H](O)/C=C/C(=O)O1` (stereo partly specified): the Potency result in [1], in [2], in assay [4], in assay [5] and in assay [7] was “inactive” in each case. The Potency in [3] was 163 nM (active) and 332 nM (active); in the assay on CRL-7250, 51.7 nM (active); in the assay on HEK293 it was 580 nM (active); with HaCat, 184 nM (active); with NIH3T3 it was 5170 nM (active); with C33A, 631 nM (active). In addition, the Potency was 1000 nM (active) in the assay on CASKI; 316 nM (active) in the assay on Es-2; 891 nM (active) with Hek293T; 891 nM (active) in the assay with JEG-3; 316 nM (active) with OV90; 316 nM (active) with PA-1. Besides, the figures for the Potency with Tov-21-G and in the assay with Tov112D were 1000 nM (active) and 891 nM (active), respectively. The result in assay [6] was inactive.
As to `COC1C(O)C(C)OC(OC2C(CO)O[C@@H](O[C@@H]3CC4CCC5C(CC[C@]6(C)[C@@H](C7=CC(=O)OC7)CC[C@]56O)[C@@]4(C)[C@H](OC(C)=O)C3)C(O)C2O)C1O` (stereo partly specified), the Potency entry (in assay [1]; in assay [2]; in assay [4]; in assay [5]; in assay [7]; with OV90) was “inactive” in each case. Besides, the Potency in [3] was 2.16 µM (active); in the assay on CRL-7250, 2170 nM (active); with HEK293, 2430 nM (active); in the assay on HaCat it was 4320 nM (active); with C33A, 3550 nM (active); in the assay on Es-2, 6310 nM (active). Further, the Potency in the assay on Hek293T is 3550 nM (active); in the assay with Tov-21-G, 3550 nM (active); in the assay with Tov112D, 2820 nM (active). Moreover, the outcome in assay [6] is “inactive [at 25.7 µM]”. Moreover, the outcome in the assay with NIH3T3 was inactive.
For the compound `C[C@]12CC[C@H](O)C[C@@H]1CC[C@@H]1[C@@H]2CC[C@]2(C)C(=O)CC[C@@H]12`, the Potency entry in [1], in [2], in assay [3], in [4], in assay [5] and in [7] was “inactive” each time. For the same compound, the Potency result with C33A, in the assay on CASKI, in the assay on Es-2, in the assay with Hek293T, in the assay with JEG-3 and with OV90 was “inactive” each time. Also, the Potency result in the assay on PA-1, in the assay on Tov-21-G and in the assay on Tov112D was “inactive” in each case. The compound was classed as inactive in [6]. The max response was -5.26% in the assay on CRL-7250, -15.1% in the assay with HEK293 and -0.109% with NIH3T3.
Take `C[C@]12CC[C@H](O[C@@H]3O[C@H](CO)[C@@H](O)[C@H](O)[C@H]3O[C@@H]3O[C@H](CO)[C@@H](O)[C@H](O)[C@H]3O)CC1=CC[C@@H]1[C@@H]2CC[C@]2(C)[C@@H](C3=CC(=O)OC3)CC[C@]12O`: the Potency entry (in assay [1]; in assay [2]; in [4]; in assay [7]; in the assay on CASKI; with JEG-3) was “inactive” each time. Moreover, the Potency entry with OV90 was “inactive”. Moreover, the Potency is 2.16 µM (active) in [3], 3850 nM (active) with CRL-7250, 6110 nM (active) in the assay on HEK293 and 6310 nM (active) in the assay on Tov-21-G. In addition, the outcome in [6] was “inactive [at 25.7 µM]”. For the same compound, the max response in the assay on HaCat is -17%; in the assay on NIH3T3 it was 1.49%.
